Assay results as given in PubChem BioAssay (Tox21).
Several values for one entry are separate records, joined by “and”; a condition that tells them apart may be missing. Equal entries are not always repeated. Records with an inconclusive call do not appear. A call without a number means that no potency is given here. Activity calls are given as the source filed them. Calls follow the shape of the dose curve; as a rule, active = well fitted activation curve with a large enough effect in the signal ratio in the repeat runs (not every such curve was filed as active); inconclusive = weak or mixed curves, or effect the other way; inactive = no such curve, though single readings can be large or run the other way; the % refers to the signal ratio.

Biological target: Glucocorticoid receptor (Homo sapiens) (UniProt P04150)
Assay: qHTS assay to identify small molecule agonists of the glucocorticoid receptor (GR) signaling pathway (AID 720691)
Details: GR-bla HeLa, beta-lactamase reporter ratio, 18 h; series mostly up to 62.4 µM
Excerpt: U.S. Tox21 Program National Center for Advancing Translational Sciences [NCATS] NIH Chemical Genomics Center [NCGC] U.S. Environmental Protection Agency [EPA] National Institutes of Environmental Health Sciences [NIEHS] National Toxicology Program [NTP] U.S. Food and Drug Administration [FDA] Tox21 Assay Overview: The Glucocorticoid receptor (GR) is one of the members of the nuclear receptor family of ligand-dependent transcription factors. GR plays a critical role in carbohydrate, protein and lipid metabolisms and programmed cell death. CellSensor GR-bla HeLa cell line (Invitrogen) contains a beta-lactamase reporter gene under the control of the glucocorticoid response element stably integrated into HeLa cells, a cervical cancer cell line that expresses glucocorticoid receptor. The activation of the reporter gene under culture conditions can be detected by fluorescence intensity. This cell line has been used to screen the Tox21 10K compound library and to identify the compounds that activate the GR signaling.
Tox21 Assay Protocol Summary: The GR-bla HeLa cells were dispensed at 1500 cells/6 ul/well in 1536-well black wall/clear bottom plates using a Multidrop Combi (ThermoFisher Scientific, Waltham, MA) dispenser. After the assay plates were incubated at a 37 C/5% CO2 incubator for 4 hours, 23 nL of compounds dissolved in DMSO, positive controls or DMSO only was transferred to the assay plate by a pintool station (Kalypsys, San Diego, CA). The plates were incubated at 37 C for 18 hours. After 1 uL of LiveBLAzerTM B/G FRET substrate was added using a Flying Reagent Dispenser (Aurora Discovery, San Diego, CA), the plates were incubated at room temperature for 2 hours, and fluorescence intensity was measured by an Envision plate reader (PerkinElmer, Shelton, CT).
Potency is read from the fitted curve at half-maximal effect.

Chain of Glucocorticoid receptor (Homo sapiens) (P04150 whole entry, looked up): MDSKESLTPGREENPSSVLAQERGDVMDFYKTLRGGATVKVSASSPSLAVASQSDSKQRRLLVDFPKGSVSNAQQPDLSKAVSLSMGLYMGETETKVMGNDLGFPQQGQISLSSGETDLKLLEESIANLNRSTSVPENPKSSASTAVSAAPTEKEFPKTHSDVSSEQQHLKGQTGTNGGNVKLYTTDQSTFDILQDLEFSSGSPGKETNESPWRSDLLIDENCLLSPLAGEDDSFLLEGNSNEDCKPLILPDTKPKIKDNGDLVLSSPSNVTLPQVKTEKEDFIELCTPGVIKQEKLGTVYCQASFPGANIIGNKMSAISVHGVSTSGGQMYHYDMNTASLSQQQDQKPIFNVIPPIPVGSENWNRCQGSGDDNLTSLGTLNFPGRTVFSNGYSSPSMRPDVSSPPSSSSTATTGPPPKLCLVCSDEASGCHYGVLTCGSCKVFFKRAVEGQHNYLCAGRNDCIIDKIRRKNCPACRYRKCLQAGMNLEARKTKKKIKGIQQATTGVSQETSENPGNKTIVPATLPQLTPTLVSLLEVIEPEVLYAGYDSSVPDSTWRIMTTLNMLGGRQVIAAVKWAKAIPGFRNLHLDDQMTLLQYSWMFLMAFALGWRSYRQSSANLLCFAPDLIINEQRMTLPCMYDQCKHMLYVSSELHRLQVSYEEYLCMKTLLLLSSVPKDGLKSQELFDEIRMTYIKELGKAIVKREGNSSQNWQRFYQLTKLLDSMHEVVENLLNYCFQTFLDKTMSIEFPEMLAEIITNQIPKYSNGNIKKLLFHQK

Structure (SMILES) | Potency
CCCCCCCC(=O)OCC(O)CO (stereo not given) | inactive
COc1ccc(O)cc1 | inactive
NC(=O)N/N=C/c1ccc([N+](=O)[O-])o1 | inactive
CCCCOCCOCCSC#N | inactive
O=c1c(-c2ccc(O)cc2)coc2cc(O)cc(O)c12 | inactive
CC1=NN(c2ccccc2)C(=O)C1 | inactive
CN(C)Cc1cc(CN(C)C)c(O)c(CN(C)C)c1 | inactive
C=C(C)OC(C)=O | inactive
COc1ccccc1O | inactive
Cc1cccc(Nc2cc(Cl)nc(SCC(=O)O)n2)c1C | inactive
COC(=O)c1ccc(C=O)cc1 | inactive
C#C[C@]1(O)CC[C@H]2[C@@H]3CCC4=CC(=O)CC[C@@H]4[C@H]3CC[C@@]21CC | inactive
COC1=CC(=O)C[C@@H](C)[C@]12Oc1c(Cl)c(OC)cc(OC)c1C2=O | inactive
O=C(O)CN(CC(=O)O)CC(=O)O | inactive
CCc1cc(C(N)=S)ccn1 | inactive
O=c1cc[nH]c(=O)[nH]1 | inactive
O=C(OCc1ccccc1)c1ccccc1 | inactive
CCCCOCCOCCOC(C)=O | inactive
CCOC(=O)C(C)(C)Oc1ccc(Cl)cc1 | inactive
Cn1cnc2c1c(=O)[nH]c(=O)n2C | inactive

Structure (SMILES) | Potency
CC(=O)CCC(C)C | inactive
COc1cc2c(c(OC)c1OC)-c1ccc(OC)c(=O)cc1[C@@H](NC(C)=O)CC2 | inactive
CN/C(=C\[N+](=O)[O-])NCCSCc1ccc(CN(C)C)o1 | inactive
Cc1ccc(O)c(-n2nc3ccccc3n2)c1 | inactive
N[C@@H](Cc1c[nH]c2ccccc12)C(=O)O | inactive
CC(=O)c1ccc(S(=O)(=O)NC(=O)NC2CCCCC2)cc1 | inactive
CCCCCCCCCCCCCC(=O)OC(C)C | inactive
CC(C)Cc1ccc(C(C)C(=O)O)cc1 (stereo not given) | inactive
C[C@]12CC[C@@H]3c4ccc(O)cc4C[C@@H](CCCCCCCCCS(=O)CCCC(F)(F)C(F)(F)F)[C@H]3[C@@H]1CC[C@@H]2O (stereo not given in full) | inactive
N[C@@H](Cc1c[nH]c2ccc(O)cc12)C(=O)O | inactive
NC(N)=NC(N)=NCCc1ccccc1 | inactive
NC(=O)OCC(COC(N)=O)c1ccccc1 | inactive
COC(=O)c1ccc(O)cc1 | inactive
NC(=O)NO | inactive
CCOCCO | inactive
CC(=O)Oc1ccccc1C(=O)O | inactive
OCCCc1ccccc1 | inactive
NCCNc1cccc2ccccc12 | inactive
CCCCCCCCCCCCCCCCCC(=O)OCC(O)CO (stereo not given) | inactive
C[C@]12C[C@H](O)[C@H]3[C@@H](CCC4=CC(=O)CC[C@@]43C)[C@@H]1CC[C@@H]2C(=O)CO | 169 nM (active) and 69.3 nM (active) and 123 nM (active)
